{"source": "PubChem BioAssay AID588342", "about": "(National Center for Advancing Translational Sciences (NCATS), 2011)", "note": "Out of some 360,000 compounds screened, about 25,000 (6.9%) were called active. About 9% were inconclusive and are not listed. What follows is part of a selection rich in actives, with near analogues and random picks from the rest. Unmarked numbers belong to inactive results. The call rests on the fitted dose curve; in most records, active means well fitted inhibition curve with a large enough effect; inconclusive means small, poorly fitted or top-dose-only effect; inactive means flat fitted curve, though single readings scatter. Potency means the concentration at half of the fitted maximal effect."}
{"target": "Luciferin 4-monooxygenase (Photinus pyralis) (UniProt P08659)", "sequence (P08659 whole entry, looked up)": "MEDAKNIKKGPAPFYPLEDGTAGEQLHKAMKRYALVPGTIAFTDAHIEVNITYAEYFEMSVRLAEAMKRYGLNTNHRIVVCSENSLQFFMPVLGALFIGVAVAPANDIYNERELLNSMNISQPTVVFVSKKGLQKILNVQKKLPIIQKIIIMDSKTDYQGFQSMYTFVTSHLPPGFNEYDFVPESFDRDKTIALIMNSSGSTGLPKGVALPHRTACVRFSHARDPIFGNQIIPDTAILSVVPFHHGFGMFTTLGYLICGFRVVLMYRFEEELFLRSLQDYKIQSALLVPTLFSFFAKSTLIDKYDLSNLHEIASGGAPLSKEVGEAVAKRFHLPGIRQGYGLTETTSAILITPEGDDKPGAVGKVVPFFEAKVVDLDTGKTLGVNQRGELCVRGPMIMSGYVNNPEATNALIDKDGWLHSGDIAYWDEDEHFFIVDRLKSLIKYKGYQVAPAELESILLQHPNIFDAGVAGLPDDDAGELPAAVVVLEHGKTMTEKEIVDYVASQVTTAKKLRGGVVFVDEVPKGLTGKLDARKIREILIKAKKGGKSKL", "test": "qHTS profiling assay for firefly luciferase inhibitor/activator using purifed enzyme and Km concentrations of substrates (counterscreen for miR-21 project); further: nearly all actives have a fitted effect of over 55% in size;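 on activity change, negative = inhibition: plate controls were vehicle for no effect and reference inhibitor for full effect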", "conditions": "purified FLuc, luminescence inhibition; series mostly up to 57.5 µM; activity change, negative = inhibition: at the top concentration", "in_short": "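Biochemical qHTS of compounds, final roughly 60 µM downward over six points, against 10 nM purified firefly luciferase using Km concentrations of substrates (10 uM D-luciferin, 10 uM ATP) in Tris acetate pH 7.5 buffer; luminescence output.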"}
{"smiles": "COc1ccc(CSc2nnnn2-c2ccc(C(=O)O)cc2)cc1", "activity change, negative = inhibition": "0.195%"}
{"smiles": "O=C(NCC1CCCO1)c1ccc(S(=O)(=O)Nc2ccc(F)cc2)cc1", "note": "(stereo unspecified)", "activity change, negative = inhibition": "10.4%"}
{"smiles": "O=C(Oc1ccc(F)cc1)N1CCOCC1", "activity change, negative = inhibition": "-0.597%"}
{"smiles": "Cc1ccccc1CCNC(=O)C1CCN(c2nc3ccccc3nc2C(F)(F)F)CC1", "activity change, negative = inhibition": "-6.81%"}
{"smiles": "O=C(Nc1ccccc1)O/N=C1\\CCCCC1c1ccc([N+](=O)[O-])cc1[N+](=O)[O-]", "note": "(stereo unspecified)", "activity change, negative = inhibition": "4.78%"}
{"smiles": "COc1ccc(NC(=O)CSc2nnc(-c3nnn(-c4ccc(F)cc4)c3C)o2)cc1", "activity change, negative = inhibition": "-16.8%"}
{"smiles": "CCC(C(=O)Nc1cccc(Cl)c1C)n1nc(-c2ccc(C)cc2)ccc1=O", "note": "(stereo unspecified)", "activity change, negative = inhibition": "3.5%"}
{"smiles": "Cc1c(Cl)cnc(NC(=O)COC(=O)c2ccc(S(=O)(=O)NCc3ccco3)cc2)c1Cl", "activity change, negative = inhibition": "-2.56%"}
{"smiles": "O=C(N/N=C\\c1cccc(Br)c1)c1ccccc1-n1cccc1", "activity change, negative = inhibition": "0.179%"}
{"smiles": "CCOCCCn1c(SCC(=O)Nc2ccc(CC)cc2)nc2ccccc2c1=O", "activity change, negative = inhibition": "-1.15%"}
{"smiles": "CCN(CC(=O)Nc1cc(Cl)ccc1C)C(=O)CSCc1ccccc1", "activity change, negative = inhibition": "-2.11%"}
{"smiles": "CCOc1ccc(-c2n[nH]c3c2C(c2ccccc2OC)N(c2ccc(Br)cc2)C3=O)cc1", "note": "(stereo unspecified)", "activity change, negative = inhibition": "-5.87%"}
{"smiles": "COc1ccc(NC(=O)c2ccc(C#CC(C)(C)O)cc2)cc1", "activity change, negative = inhibition": "-18.6%"}
{"smiles": "O=C(N/N=C/c1ccsc1)c1cc(O)cc(O)c1", "Potency": "21.3 µM (active)"}
{"smiles": "COc1ccc(C(=S)Nc2ccccc2)cc1", "Potency": "13.5 µM (active)"}
{"smiles": "Cc1nn(C)cc1/C=N/NC(=O)c1sc2ccccc2c1Cl", "Potency": "26.9 µM (active)"}
{"smiles": "COc1ccc(NC(=O)c2sc(N3CCOCC3)nc2-c2ccccc2)c(OC)c1", "activity change, negative = inhibition": "-2.03%"}
{"smiles": "Cc1cc(OC(C)C(=O)Nc2ccc(S(=O)(=O)Nc3onc(C)c3C)cc2)cc(C)c1Cl", "note": "(stereo unspecified)", "activity change, negative = inhibition": "-0.156%"}
{"smiles": "CCOC(=O)c1cccc(NS(=O)(=O)c2cc(-c3cnc(C)o3)ccc2OC)c1", "activity change, negative = inhibition": "-15.8%"}
{"smiles": "C=C(C)CNc1cc(S(=O)(=O)N2CCOCC2)ccc1Oc1ccccc1", "activity change, negative = inhibition": "-9.91%"}
{"smiles": "CCOC(=O)c1ccc(NC(=O)c2c(NCc3cccc(OC)c3)sc3c2CCC3)cc1", "activity change, negative = inhibition": "0.213%"}
{"smiles": "CCCC(=O)Nc1ccc(C(=O)N/N=C/c2ccc[nH]2)cc1", "activity change, negative = inhibition": "-18%"}
{"smiles": "COc1cccc(Nc2nnc(SCC(=O)N3CC(C)OC(C)C3)s2)c1", "note": "(stereo unspecified)", "Potency": "21.3 µM (active)"}
{"smiles": "Cc1cccc(-c2nc(CS(=O)CC(=O)NC(C)CCc3ccccc3)c(C)o2)c1", "note": "(stereo unspecified)", "activity change, negative = inhibition": "-2.47%"}
{"smiles": "O=C(Cn1cc(/C=N/NC(=O)c2cccc(C(F)(F)F)c2)c2ccccc21)Nc1ccc(F)cc1", "activity change, negative = inhibition": "0.0534%"}
{"smiles": "Cc1ccc(Nc2c(-c3ccc(Cl)cc3)nc3sccn23)c(C)c1", "activity change, negative = inhibition": "1.53%"}
{"smiles": "Cc1ccccc1NC(=O)Cn1c(=O)n(CCc2ccccc2)c(=O)c2ccccc21", "activity change, negative = inhibition": "4.4%"}
{"smiles": "COC(=O)Cc1cc(=O)n(-c2nc3ccccc3s2)[nH]1", "Potency": "16.9 µM (active)"}
{"smiles": "COc1ccc(C(=O)Nc2nonc2-c2ccc(OC)c(OC)c2)cc1Cl", "activity change, negative = inhibition": "-5.4%"}
{"smiles": "COc1ccccc1OCCCC(=O)Nc1ccc2c(c1)OCCO2", "activity change, negative = inhibition": "-18.1%"}
{"smiles": "COc1cc2cc(C(=O)N/N=C/c3cccc(OC)c3OC)[nH]c2cc1OC", "Potency": "16.9 µM (active)"}
{"smiles": "Cc1cc2c(=O)n(C)c(SCC(=O)c3cc4ccccc4o3)nc2s1", "activity change, negative = inhibition": "4.57% [at 2.3 µM]"}
{"smiles": "CC1(C)CC(=O)c2c(n(S(=O)(=O)c3ccccc3)c3ccc(NS(=O)(=O)c4ccccc4)cc23)C1", "activity change, negative = inhibition": "1.26%"}
{"smiles": "O=C(N/N=C\\c1cccnc1)c1cc(-c2ccccc2)nc2c(Cl)cccc12", "activity change, negative = inhibition": "-16.6%"}
{"smiles": "COc1cc(/C=N/NC(=O)CCc2n[nH]c(=O)[nH]c2=O)ccc1O", "activity change, negative = inhibition": "-13.2%"}
{"smiles": "CCC(=O)c1ccc(OC(=O)/C=C/c2cc(OC)c(OC)c(OC)c2)cc1", "activity change, negative = inhibition": "-18.9%"}
{"smiles": "C/C(=N\\NC(=O)c1cc2c(s1)CCC(C)C2)c1cccnc1", "note": "(stereo unspecified)", "Potency": "16.9 µM (active)"}
{"smiles": "CCc1cc(C(N)=O)c(NC(=O)c2ccc(OC)cc2)s1", "Potency": "6.01 µM (active)"}
{"smiles": "COC(=O)c1oc2ccc(Br)cc2c1NC(C)=O", "activity change, negative = inhibition": "1.34%"}
{"smiles": "O=C(/C=C/c1ccccc1[N+](=O)[O-])OC1CCCCC1=O", "note": "(stereo unspecified)", "Potency": "15.1 µM (active)"}
{"smiles": "COc1ccc(C(=O)NC2CCN(C(=O)Nc3ccc(F)cc3)CC2)cc1", "activity change, negative = inhibition": "-8.45%"}
{"smiles": "COc1ccc(-n2nnnc2-c2nc3ccccc3s2)cc1", "Potency": "0.601 µM (active)"}
{"smiles": "O=C(/C=C/c1cn(-c2ccccc2)nc1-c1ccc2c(c1)OCCO2)NCCCN1CCOCC1", "activity change, negative = inhibition": "-10.5%"}
{"smiles": "Cc1ccc(C)c(N2CCN(C(=O)Cc3c(C(=O)O)c(C)cn3C)CC2)c1", "activity change, negative = inhibition": "-18.7%"}
{"smiles": "COC(=O)C1=C(C(=O)c2ccc(C)cc2)C(c2ccccc2)n2nnnc2N1", "note": "(stereo unspecified)", "activity change, negative = inhibition": "-5.96%"}
{"smiles": "CC(=O)N/C(=C/c1ccc(OC(F)F)cc1)C(=O)O", "activity change, negative = inhibition": "-0.154%"}
{"smiles": "CC(=O)c1sc(N/N=C\\c2ccc(C)cc2)nc1C", "Potency": "2.39 µM (active)"}
{"smiles": "Cc1ccc(/C=N/NC(=O)c2cc3ccccc3cc2O)o1", "Potency": "9.53 µM (active)"}
{"smiles": "Cc1ccc(-c2cn3c(n2)sc2cc(C(=O)NCCCc4ccccc4)ccc23)cc1", "activity change, negative = inhibition": "-7.52%"}
{"smiles": "CCCCSc1nnc2c(n1)OC=Nc1ccccc1-2", "Potency": "23.9 µM (active)"}
{"smiles": "CC(C)(COC(=O)Nc1ccccc1)COC(=O)Nc1ccccc1", "activity change, negative = inhibition": "-14.3%"}
